In ChEMBL document CHEMBL3988442, “University of Dundee, Small-Polar-MMV Screening Library” (2021):
Screen size: about 38,000 compounds; about 1,200 (3.2%) showed an effect of 50% or more. The median lay at about -58%. Shown is part of a subset that was picked to be rich in strong results.

Tested on: Plasmodium falciparum
Assay: Calibr Malaria Delayed Death Assay SOP
Format: functional, organism-based
Set-up: scale not given: in the data most compounds retested in dose-response had high values
Details: concentration 4.99e-06 (unit not given; other assays of the set use mol/L)

In order of falling “Percent Effect” value:
1. Cc1cc(C)cc(CN2C[C@H]3COC[C@H](N4CCN(C)CC4)[C@H]3C2)c1.O=C(O)C(F)(F)F.O=C(O)C(F)(F)F.O=C(O)C(F)(F)F  93.63%
2. O=C(O)C(F)(F)F.O=C(O)C(F)(F)F.O=C(O)C(F)(F)F.c1cnn(C[C@@H]2C[C@@H]3CN(CC4CC4)CC[C@@H]3N2c2nccs2)c1  89.5%
3. Cc1ccc(CCN[C@@H]2c3ccccc3C3(CCNCC3)[C@H]2O)s1  87.27%
4. COc1ccccc1CCN[C@@H]1c2ccccc2C2(CCNCC2)[C@H]1O  81.73%
5. CCC(NCc1ccccc1C)c1ccccc1OCC(=O)NC (stereo not given)  78.75%
6. CN1CCN(Cc2ccccc2Oc2nccc3occc23)CC1  77.3%
7. CCC(NCc1ccccc1Cl)c1ccccc1OCC(=O)NC (stereo not given)  73.2%
8. CN1CC[C@H]2[C@H](C[C@@H](CN3CCCC3)N2c2nccs2)C1.O=C(O)C(F)(F)F.O=C(O)C(F)(F)F.O=C(O)C(F)(F)F  72.73%
9. COc1ccc(CN2C[C@@H]3COC[C@@H](N4CCN(C)CC4)[C@@H]3C2)cc1.O=C(O)C(F)(F)F.O=C(O)C(F)(F)F.O=C(O)C(F)(F)F  72.48%
10. c1ccc(Oc2nccc3occc23)c(CN2CCCCC2)c1  71.51%
11. Cc1nc(-c2cccc(N3CCC(N4CCCC4)CC3)c2)cs1  70.2%
12. CC(C)N1CC[C@H]2[C@H](C[C@@H](Cn3cccn3)N2c2nccs2)C1.O=C(O)C(F)(F)F.O=C(O)C(F)(F)F.O=C(O)C(F)(F)F  65%
13. CC(c1ccc(F)cc1F)N1CCN(CCC(=O)NC(N)=O)CC1 (stereo not given)  63.51%
14. Cc1ccsc1CN(CCN(C)C)C(=O)c1ccccc1C#N  59.93%
15. COc1ccc(Oc2nccc3occc23)cc1CN1CCCC1  59.92%
16. Cc1n[nH]cc1CNCc1cccc(OCC(F)(F)F)c1.Cl  56.25%
17. COc1ccc(Oc2ccc(C(F)(F)F)cn2)cc1CN1CCCC1  49.66%
18. O=C(O)C(F)(F)F.O=C(O)C(F)(F)F.c1cc2c(cc1CN1C[C@@H]3COC[C@@H](N4CCCC4)[C@@H]3C1)OCO2  41.71%
19. Cc1ccc(CN(CCN(C)C)C(=O)Nc2ccc(C)c(C#N)c2)s1  40.03%
20. COc1ccc(CN2C[C@@H]3COC[C@H](N4CCN(C)CC4)[C@@H]3C2)cc1.O=C(O)C(F)(F)F.O=C(O)C(F)(F)F.O=C(O)C(F)(F)F  39.43%
21. CN(C)[C@H]1COC[C@@H]2CN(Cc3ccc4c(c3)OCO4)C[C@@H]21.O=C(O)C(F)(F)F.O=C(O)C(F)(F)F  25.51%
22. O[C@H]1[C@H](NCCSc2ccccn2)c2ccccc2C12CCNCC2  23.57%
23. CN1CCN(CCCOc2ccccc2CN2C[C@H]3CC[C@H]2C3)CC1  15.78%
24. CCC(NC(=O)CC(F)(F)F)c1ccccc1OCC(=O)N1CCCC1 (stereo not given)  15.61%
25. Cc1ccccc1CNc1ccccc1OCC(=O)N1CCOCC1  13.74%
26. Cc1ccc(-n2ncc3c2CCCC3N)cc1C (stereo not given)  5.746%
27. CC(=O)c1ccc(-n2c(C)cn(CCS(C)(=O)=O)c2=O)cc1  3.074%
28. CCS(=O)(=O)N1CCN(Cc2cccnc2)c2nc(C)ccc2C1.O=C(O)C(F)(F)F.O=C(O)C(F)(F)F  2.753%
29. Cc1ccsc1CN(CCN(C)C)C(=O)c1cc2ccccc2[nH]1  -0.6518%
30. CCN(CC)[C@H]1COC[C@@H]2CN(Cc3cnn(C)c3)C[C@@H]21  -7.149%
31. Cc1ccccc1C1(C(=O)NCCN2CCCC2)CCOCC1  -7.598%
32. COc1ccc2nnc(CCC(=O)Nc3nc4c(s3)CCCCC4)n2n1  -7.858%
33. CC(=O)c1cccc(S(=O)(=O)NCCNC(=O)c2snnc2C)c1  -10.04%
34. O[C@H]1[C@H](NCCc2cnccn2)c2ccccc2C12CCNCC2  -10.61%
35. CC(=O)N1[C@H](Cn2cncn2)C[C@@H]2CN(CC3CC3)CC[C@@H]21.O=C(O)C(F)(F)F  -11.44%
36. CC(c1ccc(F)cc1F)N1CCN(CCC(=O)O)CC1.Cl (stereo not given)  -12.88%
37. CC(C)[C@]1(O)CN(C(=O)C2(Cn3cccn3)CC2)C[C@H]1C  -13.49%
38. CC(c1ccc(F)cc1F)N1CCN(CCN2CCCC2=O)CC1 (stereo not given)  -15.63%
39. CN1CCN([C@H]2COC[C@@H]3CN(Cc4cccnc4)C[C@@H]32)CC1  -16.78%
40. CN1CCN(Cc2c(-c3ccco3)[nH]c3ncccc23)CC1  -17.66%
41. CCC(=O)N1CC[C@H]2[C@H](C[C@@H](Cn3cccn3)N2c2nccs2)C1.O=C(O)C(F)(F)F.O=C(O)C(F)(F)F  -17.69%
42. Cc1csc(CN2CC[C@H]3O[C@H](C(=O)Nc4cccnc4)CC[C@H]32)n1.O=C(O)C(F)(F)F.O=C(O)C(F)(F)F  -21.13%
43. COc1ccc(-c2nc(CN3CCc4cnc(C)nc4C3)no2)cc1  -21.98%
44. O=S1(=O)CCCN(Cc2ccccc2OCC(F)(F)F)CC1  -23.25%
45. CN(C)c1cc(C(=O)NCc2cccnc2-n2cncn2)ccn1  -24.53%
46. Cc1nc(-c2cccc(N3CCC(N4CCCC(C#N)C4)CC3)c2)cs1 (stereo not given)  -24.98%
47. Cc1nn2cccnc2c1C(=O)N1CCCC(n2cccn2)C1 (stereo not given)  -26.13%
48. COc1ccc(Oc2cccc(C#N)n2)cc1CN1CCCC1  -26.21%
49. COC1CCCN(C2CCN(c3cccc(-c4csc(C)n4)c3)CC2)C1 (stereo not given)  -26.41%
50. COc1ccc(CN2C[C@@H]3COC[C@@H](CC(=O)N4CCCC4)[C@@H]3C2)cc1.O=C(O)C(F)(F)F  -28.59%
51. CN1[C@H](CN2CCCC2)C[C@@H]2CN(C(=O)Cc3cccs3)CC[C@@H]21.O=C(O)C(F)(F)F.O=C(O)C(F)(F)F  -31.64%
52. O[C@H]1[C@H](NCCc2ccccn2)c2ccccc2C12CCNCC2  -35.06%
53. Cc1n[nH]cc1CNC(=O)Nc1cccc(OCC(F)(F)F)c1  -36.62%
54. CC(=O)N1CC[C@H]2[C@H](C[C@@H](Cn3cncn3)N2c2nccs2)C1.O=C(O)C(F)(F)F  -37.22%
55. COC[C@@]12CCO[C@@H]1CCN(C(=O)CCc1ccccc1Cl)C2  -39.1%
56. Cc1cccc(C2CCCN2S(=O)(=O)N(C)C)n1 (stereo not given)  -47.51%
57. CC(=O)N1CC[C@H]2[C@H](C[C@@H](CN3CCCC3)N2c2nccs2)C1.O=C(O)C(F)(F)F.O=C(O)C(F)(F)F  -53.97%
58. Cc1nc(N2CCCC2)nc2c1CCN(C(=O)C(C)C)CC2  -54.78%
59. CNC(=O)[C@H]1C[C@@H]2CN(C(=O)NCCc3ccccc3)C[C@H]1O2  -57.69%
60. O=C1CCNc2ccccc2CN1Cc1ccco1  -58.24%
61. CN(Cc1cncnc1)[C@H]1CN(C(=O)c2ccc[nH]2)[C@@H]2CCCO[C@@H]21  -58.36%
62. Cl.Cl.c1csc(N2[C@H](Cn3cncn3)C[C@@H]3CNCC[C@@H]32)n1  -62.09%
63. Cc1ccc(OCCCC(=O)NC(C)c2nnc3n2CCC3)cc1 (stereo not given)  -64.5%
64. Cc1noc(C)c1C(=O)N1CCSc2ccc(Cl)cc21  -64.97%
65. Cc1ccccc1CN1CC[C@H]2C[C@H](C(=O)N(C)C)O[C@H]2C1.O=C(O)C(F)(F)F  -65.63%
66. COc1cc(S(=O)(=O)N2CCc3cc(Br)ccc32)cc(C(=O)O)c1OC  -66.42%
67. O=S1(=O)N=C(CSCc2ccccc2)Nc2ccccc21  -68.12%
68. Cc1cccc(NC(=O)[C@@H]2CCCN2Cc2nc3ccccc3o2)n1  -70.67%
69. Cc1n[nH]cc1CNCc1ccnc(OCC(F)(F)F)c1.Cl  -70.94%
70. O=C(COc1cccc2c1CCC2=O)NCc1ccccc1Cl  -71.52%
71. CCCc1cc(N2CCC(Cc3cccc(C(N)=O)c3)C2)nc(C)n1 (stereo not given)  -73.24%
72. O=C(Nc1ccc(-n2cccn2)cc1)N1CCC(O)C1 (stereo not given)  -73.59%
73. Cc1ccc(CNCC2Cn3nncc3CO2)s1 (stereo not given)  -76.38%
74. CCC(=O)N1CC[C@H]2[C@H](C[C@@H](CN3CCCC3)N2c2nccs2)C1.O=C(O)C(F)(F)F.O=C(O)C(F)(F)F  -82.37%
75. O=C(O)C(F)(F)F.O=C(O)c1cc(NS(=O)(=O)c2ccc(Cl)s2)ccc1N1CCOCC1  -83.84%
76. C=C(C)CSc1nnc(CCNC(=O)OC(C)(C)C)o1  -85.15%
77. COCCN(Cc1cccnc1)S(=O)(=O)c1ccc(F)cc1C  -88.98%
78. CCC(Nc1cccc(Oc2ccccn2)c1)C(N)=O (stereo not given)  -89.12%
79. O=C1CCC(=O)N1CCn1nnc(-c2ccc(Br)cc2)n1  -91.28%
80. COc1ccnc(NC(Cc2ccccc2)C(N)=O)n1 (stereo not given)  -102.6%
81. CCc1nc(Nc2cccc(C(=O)NC)c2)c2c(n1)c(C)nn2CC  -106.8%
82. Fc1ccccc1OCCN1CCCCC1Cn1cncn1 (stereo not given)  -107.8%
83. COCCN(C)[C@@H]1c2ccccc2C2(CCNCC2)[C@H]1O  -111.9%
84. CCOC(=O)N[C@H]1C[C@@H](C(=O)NCCc2cccc(Cl)c2)N(C)C1  -112.6%
85. O=C(O)C(F)(F)F.O=C(O)C(F)(F)F.c1nc(CNC2CCOCC2)c2n1CCCN(CC1CC1)C2  -115.6%
86. CCCc1nnc(N2CCN(Cc3ccccc3OC)CC2)o1  -122.5%
87. O=C(c1ccc(Cn2cccc2)cc1)N1CCN(CCO)CC1  -124.1%
88. Cc1cnn(C2CCCN(C(=O)c3ccc(-n4ccnc4)cc3)C2)c1 (stereo not given)  -131.1%
89. COc1ccc(C(=O)c2cnc(C(C)C)n2C)cc1  -137.4%
90. CC(C)c1nnc(CN(C)Cc2ccccc2-c2ccccc2)o1  -137.8%
91. c1ncn(CC2CCCN(Cc3noc(C4CC4)n3)C2)n1 (stereo not given)  -140.8%
92. O=C(NC[C@@H]1CCCO1)c1cccnc1N1CCCC1c1ccccn1 (stereo not given in full)  -159.2%
93. CCOC(=O)[C@H]1[C@@H](O)C(=O)N(C)C12CCN(C(=O)CC(C)(C)C)CC2  -173.1%
94. COc1ccccc1C1(C(=O)NCCN2CCOCC2)CCOCC1  -173.3%
95. CC(=O)N1[C@H](Cn2cncn2)C[C@@H]2CN(Cc3nccs3)CC[C@@H]21  -179.2%
